# Experimental data: paper PMC7862700, “An all-to-all approach to the identification of sequence-specific readers for epigenetic DNA modifications on cytosine”
# Columns and labels:
# Experiment in all cases: DAPPL (digital affinity profiling via proximity ligation, sequencing); 10 mM Tris-HCl pH 7.5, 50 mM NaCl, 1 mM DTT, 4% glycerol, room temperature, 30 min; GST-TFs on glutathione beads, 16-mer random dsDNA library, 0.1% formaldehyde crosslink after washing; high values mean tight binding
# [1] = target: T1, FEV (Homo sapiens, UniProt Q99581 1-238); conditions: protein: recombinant; tags: N-terminal GST; dsDNA, one strand shown
# T1 sequence: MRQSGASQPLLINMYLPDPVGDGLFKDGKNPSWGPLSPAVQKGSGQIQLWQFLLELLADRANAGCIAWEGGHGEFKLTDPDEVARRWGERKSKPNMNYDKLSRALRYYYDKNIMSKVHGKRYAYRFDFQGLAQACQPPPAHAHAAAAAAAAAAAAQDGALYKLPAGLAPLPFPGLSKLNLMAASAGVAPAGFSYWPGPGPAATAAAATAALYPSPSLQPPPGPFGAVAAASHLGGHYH
# Method in brief: (§1)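 Binding signal is defined as a hexamer's read frequency for one factor over its frequency for the tag-only sample. To obtain reads, GST-fused human transcription factors were expressed in yeast, captured on glutathione beads, barcoded with DNA and pooled with that sample. Pools met 200 nmole of a 16-mer random double-stranded DNA library in Tris/NaCl/DTT/glycerol buffer for 30 min at room temperature before washing, 0.1% formaldehyde crosslinking, proximity ligation (BsaI/T4 ligase, 1 h, 37 °C), PCR and Illumina NextSeq500 sequencing.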
# [2] = target: ETV5 (Homo sapiens, UniProt P41161 1-510); conditions: protein: recombinant; tags: N-terminal GST; dsDNA, one strand shown
# Method in brief: as §1
# [3] = target: HSF1 (Homo sapiens, UniProt Q00613 1-529); conditions: protein: recombinant; tags: N-terminal GST; chain copies: 3; dsDNA, one strand shown
# Method in brief: as §1
# [4] = target: T2, SPIC (Homo sapiens, UniProt Q8N5J4 1-248); conditions: protein: recombinant; tags: N-terminal GST; dsDNA, one strand shown
# T2 sequence: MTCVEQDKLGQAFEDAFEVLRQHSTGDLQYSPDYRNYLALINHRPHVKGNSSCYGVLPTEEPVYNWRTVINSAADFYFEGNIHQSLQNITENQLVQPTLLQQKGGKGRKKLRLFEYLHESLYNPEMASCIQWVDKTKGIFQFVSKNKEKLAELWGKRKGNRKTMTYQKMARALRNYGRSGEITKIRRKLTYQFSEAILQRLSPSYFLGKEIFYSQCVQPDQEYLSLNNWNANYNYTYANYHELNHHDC
# Method in brief: as §1
# [5] = target: ELF4 (Homo sapiens, UniProt Q99607 1-663); conditions: protein: recombinant; tags: N-terminal GST; dsDNA, one strand shown
# Method in brief: as §1
# [6] = target: T3, ELK4 (Homo sapiens, UniProt P28324-2 1-405); conditions: protein: recombinant; tags: N-terminal GST; dsDNA, one strand shown
# T3 sequence: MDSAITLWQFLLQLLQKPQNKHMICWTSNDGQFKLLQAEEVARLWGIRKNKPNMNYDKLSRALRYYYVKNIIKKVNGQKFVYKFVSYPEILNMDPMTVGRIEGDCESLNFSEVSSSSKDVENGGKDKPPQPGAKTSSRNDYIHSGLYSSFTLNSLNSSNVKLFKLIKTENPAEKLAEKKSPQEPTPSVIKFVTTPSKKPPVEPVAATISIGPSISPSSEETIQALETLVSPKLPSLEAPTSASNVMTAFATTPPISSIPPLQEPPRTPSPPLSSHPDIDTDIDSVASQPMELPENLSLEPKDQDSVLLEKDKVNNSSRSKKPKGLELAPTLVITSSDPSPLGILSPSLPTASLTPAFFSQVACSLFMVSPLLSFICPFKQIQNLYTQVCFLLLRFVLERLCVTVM
# Method in brief: as §1
# [7] = target: T4, ETV2 (Homo sapiens, UniProt O00321 1-342); conditions: protein: recombinant; tags: N-terminal GST; dsDNA, one strand shown
# T4 sequence: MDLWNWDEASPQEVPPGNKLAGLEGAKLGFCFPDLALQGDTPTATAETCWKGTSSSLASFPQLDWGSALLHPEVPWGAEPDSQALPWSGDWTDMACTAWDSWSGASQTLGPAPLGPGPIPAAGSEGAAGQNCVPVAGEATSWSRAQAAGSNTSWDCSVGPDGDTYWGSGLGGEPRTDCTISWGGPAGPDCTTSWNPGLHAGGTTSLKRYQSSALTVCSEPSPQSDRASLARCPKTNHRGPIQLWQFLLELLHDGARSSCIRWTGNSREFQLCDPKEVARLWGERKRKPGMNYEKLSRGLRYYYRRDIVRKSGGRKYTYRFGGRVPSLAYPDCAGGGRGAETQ
# Method in brief: as §1
# [8] = target: T5, ELF3 (Homo sapiens, UniProt P78545 1-371); conditions: protein: recombinant; tags: N-terminal GST; dsDNA, one strand shown
# T5 sequence: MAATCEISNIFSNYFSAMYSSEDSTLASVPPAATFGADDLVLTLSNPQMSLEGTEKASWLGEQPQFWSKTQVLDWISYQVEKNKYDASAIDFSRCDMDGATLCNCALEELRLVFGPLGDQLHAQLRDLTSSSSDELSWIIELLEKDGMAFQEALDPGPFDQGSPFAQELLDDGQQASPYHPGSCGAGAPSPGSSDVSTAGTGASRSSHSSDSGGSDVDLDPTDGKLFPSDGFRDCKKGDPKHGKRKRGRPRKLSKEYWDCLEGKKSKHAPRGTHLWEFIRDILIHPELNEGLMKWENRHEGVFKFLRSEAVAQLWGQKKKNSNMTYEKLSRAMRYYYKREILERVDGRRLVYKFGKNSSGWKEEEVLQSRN
# Method in brief: as §1
# [9] = target: CRX (Homo sapiens, UniProt O43186 1-299); conditions: protein: recombinant; tags: N-terminal GST; dsDNA, one strand shown
# Method in brief: as §1
# [10] = target: ETV1 (Homo sapiens, UniProt P50549 1-477); conditions: protein: recombinant; tags: N-terminal GST; dsDNA, one strand shown
# Method in brief: as §1
# [11] = target: T6, ERF (Homo sapiens, UniProt P50548 1-548); conditions: protein: recombinant; tags: N-terminal GST; dsDNA, one strand shown
# T6 sequence: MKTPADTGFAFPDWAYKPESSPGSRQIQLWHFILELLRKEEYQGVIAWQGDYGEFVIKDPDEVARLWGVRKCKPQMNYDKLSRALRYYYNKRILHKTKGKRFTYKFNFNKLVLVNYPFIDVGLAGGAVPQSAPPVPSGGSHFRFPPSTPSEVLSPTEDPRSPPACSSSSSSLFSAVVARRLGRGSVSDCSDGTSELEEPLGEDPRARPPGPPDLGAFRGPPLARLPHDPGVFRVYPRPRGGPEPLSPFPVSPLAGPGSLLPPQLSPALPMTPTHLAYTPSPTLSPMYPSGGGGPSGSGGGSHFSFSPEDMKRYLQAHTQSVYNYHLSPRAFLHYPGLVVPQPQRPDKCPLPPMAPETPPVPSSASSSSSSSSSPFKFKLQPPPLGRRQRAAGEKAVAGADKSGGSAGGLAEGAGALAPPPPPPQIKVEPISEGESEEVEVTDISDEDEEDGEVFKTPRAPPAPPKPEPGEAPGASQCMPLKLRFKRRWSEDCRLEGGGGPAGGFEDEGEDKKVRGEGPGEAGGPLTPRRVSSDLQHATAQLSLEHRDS
# Method in brief: as §1
# [12] = target: T7, ETV3L (Homo sapiens, UniProt Q6ZN32 1-361); conditions: protein: recombinant; tags: N-terminal GST; dsDNA, one strand shown
# T7 sequence: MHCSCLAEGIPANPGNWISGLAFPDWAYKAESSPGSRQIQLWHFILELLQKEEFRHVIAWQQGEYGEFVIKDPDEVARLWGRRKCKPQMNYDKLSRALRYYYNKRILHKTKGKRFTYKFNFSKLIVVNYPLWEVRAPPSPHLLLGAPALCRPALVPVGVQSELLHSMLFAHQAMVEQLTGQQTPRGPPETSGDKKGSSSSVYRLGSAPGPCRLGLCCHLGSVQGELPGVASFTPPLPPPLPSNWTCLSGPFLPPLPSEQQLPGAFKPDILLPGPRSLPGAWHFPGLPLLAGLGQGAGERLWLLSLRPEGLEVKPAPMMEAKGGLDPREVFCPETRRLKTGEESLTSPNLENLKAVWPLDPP
# Method in brief: as §1
# [13] = target: T8, ETS2 (Homo sapiens, UniProt P15036 1-469); conditions: protein: recombinant; tags: N-terminal GST; dsDNA, one strand shown
# T8 sequence: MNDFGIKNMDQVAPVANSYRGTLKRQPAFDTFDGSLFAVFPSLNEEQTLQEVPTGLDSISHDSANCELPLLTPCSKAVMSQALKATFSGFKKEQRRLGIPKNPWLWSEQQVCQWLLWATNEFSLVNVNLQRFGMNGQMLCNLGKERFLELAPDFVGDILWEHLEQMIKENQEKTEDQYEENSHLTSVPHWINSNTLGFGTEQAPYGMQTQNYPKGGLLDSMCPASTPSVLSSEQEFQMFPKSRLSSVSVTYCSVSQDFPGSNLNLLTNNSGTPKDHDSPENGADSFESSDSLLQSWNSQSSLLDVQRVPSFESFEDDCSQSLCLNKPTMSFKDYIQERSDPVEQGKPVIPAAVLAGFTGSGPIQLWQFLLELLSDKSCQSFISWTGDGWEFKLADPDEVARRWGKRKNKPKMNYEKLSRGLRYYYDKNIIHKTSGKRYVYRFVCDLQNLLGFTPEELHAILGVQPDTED
# Method in brief: as §1
# [14] = target: T9, SPDEF (Homo sapiens, UniProt O95238 1-335); conditions: protein: recombinant; tags: N-terminal GST; dsDNA, one strand shown
# T9 sequence: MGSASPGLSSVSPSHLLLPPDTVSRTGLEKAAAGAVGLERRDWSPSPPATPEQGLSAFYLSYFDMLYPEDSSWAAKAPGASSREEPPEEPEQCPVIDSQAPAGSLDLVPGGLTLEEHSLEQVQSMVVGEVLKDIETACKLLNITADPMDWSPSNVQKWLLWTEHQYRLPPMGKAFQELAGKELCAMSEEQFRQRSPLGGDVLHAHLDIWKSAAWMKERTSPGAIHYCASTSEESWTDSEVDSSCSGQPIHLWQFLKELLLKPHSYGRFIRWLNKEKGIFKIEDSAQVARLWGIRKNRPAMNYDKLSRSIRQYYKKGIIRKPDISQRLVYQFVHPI
# Method in brief: as §1
# [15] = target: T10, ETV7 (Homo sapiens, UniProt Q9Y603 1-341); conditions: protein: recombinant; tags: N-terminal GST; dsDNA, one strand shown
# T10 sequence: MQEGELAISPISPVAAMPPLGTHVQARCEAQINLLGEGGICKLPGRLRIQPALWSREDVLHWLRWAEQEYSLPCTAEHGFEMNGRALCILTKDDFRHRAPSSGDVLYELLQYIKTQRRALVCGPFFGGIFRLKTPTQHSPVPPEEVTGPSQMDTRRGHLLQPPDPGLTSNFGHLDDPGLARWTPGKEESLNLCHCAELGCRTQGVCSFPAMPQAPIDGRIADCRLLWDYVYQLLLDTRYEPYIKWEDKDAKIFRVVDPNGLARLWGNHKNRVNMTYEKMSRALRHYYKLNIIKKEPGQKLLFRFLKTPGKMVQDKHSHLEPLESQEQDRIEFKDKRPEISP
# Method in brief: as §1
# [16] = target: T11, ELF5 (Homo sapiens, UniProt Q9UKW6-2 1-255); conditions: protein: recombinant; tags: N-terminal GST; dsDNA, one strand shown
# T11 sequence: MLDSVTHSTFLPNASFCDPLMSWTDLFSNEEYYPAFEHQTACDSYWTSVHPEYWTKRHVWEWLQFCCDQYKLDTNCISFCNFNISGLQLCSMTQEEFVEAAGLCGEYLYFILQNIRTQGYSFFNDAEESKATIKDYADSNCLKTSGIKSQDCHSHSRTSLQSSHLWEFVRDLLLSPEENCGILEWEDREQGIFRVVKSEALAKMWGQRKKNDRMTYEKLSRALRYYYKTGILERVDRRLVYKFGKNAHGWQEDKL
# Method in brief: as §1
# [17] = target: T12, ETV3 (Homo sapiens, UniProt P41162-2 1-143); conditions: protein: recombinant; tags: N-terminal GST; dsDNA, one strand shown
# T12 sequence: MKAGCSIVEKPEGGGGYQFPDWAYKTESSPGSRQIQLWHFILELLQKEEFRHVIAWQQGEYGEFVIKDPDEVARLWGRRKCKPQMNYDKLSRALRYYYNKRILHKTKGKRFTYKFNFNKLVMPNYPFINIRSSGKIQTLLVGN
# Method in brief: as §1
# [18] = target: ETV6 (Homo sapiens, UniProt P41212 1-452); conditions: protein: recombinant; tags: N-terminal GST; dsDNA, one strand shown
# Method in brief: as §1
# Chain of ELF4 (Q99607 whole entry): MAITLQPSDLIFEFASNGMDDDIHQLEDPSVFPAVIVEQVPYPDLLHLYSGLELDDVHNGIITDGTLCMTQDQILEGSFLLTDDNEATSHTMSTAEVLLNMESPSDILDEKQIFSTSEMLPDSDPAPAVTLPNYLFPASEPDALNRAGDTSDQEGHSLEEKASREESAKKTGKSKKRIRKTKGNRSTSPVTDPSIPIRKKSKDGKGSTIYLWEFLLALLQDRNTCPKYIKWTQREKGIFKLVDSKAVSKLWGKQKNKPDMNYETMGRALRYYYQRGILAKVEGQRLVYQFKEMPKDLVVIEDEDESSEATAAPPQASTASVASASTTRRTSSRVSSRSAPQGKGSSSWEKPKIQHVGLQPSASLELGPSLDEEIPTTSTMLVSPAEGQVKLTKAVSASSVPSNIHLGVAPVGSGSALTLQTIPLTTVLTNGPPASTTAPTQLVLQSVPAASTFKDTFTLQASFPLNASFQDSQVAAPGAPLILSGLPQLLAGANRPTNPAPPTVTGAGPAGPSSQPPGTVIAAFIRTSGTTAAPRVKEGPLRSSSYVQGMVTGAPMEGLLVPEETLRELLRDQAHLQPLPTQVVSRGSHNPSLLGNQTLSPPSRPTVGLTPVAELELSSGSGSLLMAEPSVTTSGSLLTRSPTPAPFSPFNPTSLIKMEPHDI
# Chain of ETV6 (P41212 whole entry): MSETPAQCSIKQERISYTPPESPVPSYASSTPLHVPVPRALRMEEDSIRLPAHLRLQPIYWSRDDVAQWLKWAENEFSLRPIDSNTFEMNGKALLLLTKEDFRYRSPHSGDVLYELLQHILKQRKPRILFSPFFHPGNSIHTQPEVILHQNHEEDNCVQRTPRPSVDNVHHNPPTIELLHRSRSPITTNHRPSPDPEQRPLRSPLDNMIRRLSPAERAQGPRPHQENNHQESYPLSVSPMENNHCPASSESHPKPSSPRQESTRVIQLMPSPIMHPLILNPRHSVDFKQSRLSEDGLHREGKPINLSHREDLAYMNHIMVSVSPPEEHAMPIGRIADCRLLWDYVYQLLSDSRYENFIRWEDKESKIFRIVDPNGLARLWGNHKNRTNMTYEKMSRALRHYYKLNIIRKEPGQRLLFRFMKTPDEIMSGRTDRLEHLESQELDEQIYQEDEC
# Chain of ETV1 (P50549 whole entry): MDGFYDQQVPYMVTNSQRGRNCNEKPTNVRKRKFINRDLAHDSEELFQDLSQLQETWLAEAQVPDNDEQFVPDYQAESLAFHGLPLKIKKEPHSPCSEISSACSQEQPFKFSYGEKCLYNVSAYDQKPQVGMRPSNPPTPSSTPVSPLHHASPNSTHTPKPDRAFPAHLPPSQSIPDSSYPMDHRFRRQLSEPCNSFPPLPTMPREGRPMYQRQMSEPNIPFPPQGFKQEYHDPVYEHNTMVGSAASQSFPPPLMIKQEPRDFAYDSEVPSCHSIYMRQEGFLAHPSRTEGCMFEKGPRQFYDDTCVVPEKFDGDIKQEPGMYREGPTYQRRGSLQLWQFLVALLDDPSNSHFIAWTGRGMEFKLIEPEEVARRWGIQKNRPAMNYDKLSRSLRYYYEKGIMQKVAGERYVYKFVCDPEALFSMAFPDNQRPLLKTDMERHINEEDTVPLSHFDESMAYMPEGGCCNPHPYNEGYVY
# Chain of CRX (O43186 whole entry): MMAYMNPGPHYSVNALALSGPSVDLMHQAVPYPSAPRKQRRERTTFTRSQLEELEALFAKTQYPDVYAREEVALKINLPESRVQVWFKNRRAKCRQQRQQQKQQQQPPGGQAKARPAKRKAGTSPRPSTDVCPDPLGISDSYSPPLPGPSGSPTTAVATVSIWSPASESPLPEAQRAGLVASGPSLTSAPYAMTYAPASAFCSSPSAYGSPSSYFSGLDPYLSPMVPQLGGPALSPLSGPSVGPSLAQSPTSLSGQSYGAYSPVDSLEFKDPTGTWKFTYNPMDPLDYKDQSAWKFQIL
# Chain of HSF1 (Q00613 whole entry): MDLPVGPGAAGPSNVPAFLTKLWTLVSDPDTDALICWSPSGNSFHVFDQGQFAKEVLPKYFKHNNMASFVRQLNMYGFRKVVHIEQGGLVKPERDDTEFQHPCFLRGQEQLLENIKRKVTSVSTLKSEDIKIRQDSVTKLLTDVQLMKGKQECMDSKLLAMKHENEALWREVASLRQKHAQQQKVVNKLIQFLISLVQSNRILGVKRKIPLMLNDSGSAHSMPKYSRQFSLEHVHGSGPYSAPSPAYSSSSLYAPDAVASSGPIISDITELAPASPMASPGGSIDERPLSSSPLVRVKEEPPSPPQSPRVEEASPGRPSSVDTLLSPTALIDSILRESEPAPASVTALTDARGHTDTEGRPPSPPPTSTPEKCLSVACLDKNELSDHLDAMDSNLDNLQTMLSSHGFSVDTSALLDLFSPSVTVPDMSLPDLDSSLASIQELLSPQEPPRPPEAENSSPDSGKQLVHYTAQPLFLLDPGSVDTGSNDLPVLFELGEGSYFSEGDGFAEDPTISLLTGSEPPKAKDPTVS
# Chain of ETV5 (P41161 whole entry): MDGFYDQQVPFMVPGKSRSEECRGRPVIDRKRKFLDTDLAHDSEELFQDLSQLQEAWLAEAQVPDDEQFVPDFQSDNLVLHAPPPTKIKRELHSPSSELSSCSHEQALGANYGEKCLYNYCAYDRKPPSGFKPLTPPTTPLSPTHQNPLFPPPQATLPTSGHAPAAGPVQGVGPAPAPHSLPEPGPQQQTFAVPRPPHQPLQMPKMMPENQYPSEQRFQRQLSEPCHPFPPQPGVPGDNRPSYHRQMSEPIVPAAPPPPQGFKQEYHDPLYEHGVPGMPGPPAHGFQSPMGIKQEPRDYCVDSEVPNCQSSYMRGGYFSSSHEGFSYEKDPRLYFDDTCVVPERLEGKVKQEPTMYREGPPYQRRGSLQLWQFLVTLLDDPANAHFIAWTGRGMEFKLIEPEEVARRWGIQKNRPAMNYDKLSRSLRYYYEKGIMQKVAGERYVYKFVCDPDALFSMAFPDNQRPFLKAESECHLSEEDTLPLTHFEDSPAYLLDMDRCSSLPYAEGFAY
sequence,measurement,setting,value
TAAATG,binding signal,[1],"1.18 fold enrichment (6-mer frequency, TF over GST control)"
same,binding signal,[2],"1.38 fold enrichment (6-mer frequency, TF over GST control)"
same,binding signal,[3],"1.37 fold enrichment (6-mer frequency, TF over GST control)"
same,binding signal,[4],"1.46 fold enrichment (6-mer frequency, TF over GST control)"
same,binding signal,[5],"1.25 fold enrichment (6-mer frequency, TF over GST control)"
same,binding signal,[6],"1.39 fold enrichment (6-mer frequency, TF over GST control)"
same,binding signal,[7],"1.31 fold enrichment (6-mer frequency, TF over GST control)"
same,binding signal,[8],"1.34 fold enrichment (6-mer frequency, TF over GST control)"
same,binding signal,[9],"1.69 fold enrichment (6-mer frequency, TF over GST control)"
same,binding signal,[10],"1.37 fold enrichment (6-mer frequency, TF over GST control)"
same,binding signal,[11],"1.24 fold enrichment (6-mer frequency, TF over GST control)"
same,binding signal,[12],"1.39 fold enrichment (6-mer frequency, TF over GST control)"
same,binding signal,[13],"1.38 fold enrichment (6-mer frequency, TF over GST control)"
same,binding signal,[14],"1.35 fold enrichment (6-mer frequency, TF over GST control)"
same,binding signal,[15],"1.31 fold enrichment (6-mer frequency, TF over GST control)"
same,binding signal,[16],"1.16 fold enrichment (6-mer frequency, TF over GST control)"
same,binding signal,[17],"1.31 fold enrichment (6-mer frequency, TF over GST control)"
same,binding signal,[18],"1.31 fold enrichment (6-mer frequency, TF over GST control)"
